Inconclusive results are not listed. A call without a number means that no potency is given here. Values without a mark were called inactive. Activity calls are given as the source filed them. The call rests on the fitted dose curve; in most records, active means well fitted inhibition curve with a large enough effect in the repeat runs; inconclusive means weak or mixed curves, or effect the other way; inactive means no such curve, though single readings can be large or run the other way.
Potency means the concentration at half of the fitted maximal effect.

This experiment can be described thus: qHTS assay to identify small molecule antagonists of the retinoic acid receptor (RAR) signaling pathway (AID 1159552; further: nearly all actives have a fitted effect of over 50% in size). The following applies: C3RL4 RARE luciferase reporter, retinol-stimulated, 6 h; series mostly up to 92.4 µM. An excerpt:
National Center for Advancing Translational Sciences [NCATS]
NIH Chemical Genomics Center [NCGC]
U.S. Environmental Protection Agency [EPA]
National Institutes of Environmental Health Sciences [NIEHS]
National Toxicology Program [NTP]
U.S. Food and Drug Administration [FDA]
All-trans Retinoic acid (atRA) is the potent natural metabolite of retinol and plays an important role in normal embryonic development and maintenance of cellular phenotype in adult animals. atRA is the activating ligand for the retinoic acid receptors (RARs) which form heterodimers with retinoid X receptors (RXRs) on the retinoic acid response element (RARE). Through activation of the RAR/RXRs nuclear receptors, atRA regulates the transcription of a large number of protein-coding genes and regulatory RNAs. Intracellular levels of atRA are controlled by the retinol signaling pathway (RSP) that regulates the biosynthesis and catabolism of atRA to maintain physiological levels. Chemicals that interfere with the RSP can cause abnormal intracellular levels of atRA and therefore are potential developmental toxicants. To assess compounds for the potential adverse effect on embryonic development through interfering with retinol signaling, a cell-based RARE luciferase reporter gene assay was used. C3RL4 cell line (OARSA/CFSAN/FDA, Laurel, MD) was used to screen Tox21 10K compound library for identifying inhibitors of the RSP.
Tox21 Assay Protocol Summary:
C3RL4 cells were seeded at 1,000/well in 4 uL of assay medium into white solid 1,536-well tissue culture plates (Greiner Bio-One North America Inc. Monroe, NC) using a Multidrop Combi (Thermo Scientific, Waltham, MA) dispenser. After incubation at 37 C and 5% CO2 for an overnight, 23 nL of compounds dissolved in DMSO, positive control or DMSO only were transferred by a Pintool station (Kalypsys, San Diego, CA). One ul of 1 uM (final concentration) of Retinol was added right after the compound addition by using a Flying Reagent Dispenser (FRD) (Aurora Discovery, San Diego, CA). After 6 hr incubation at 37 C and 5% CO2, 5 uL of Amplite Luciferase reagent (AAT Bioquest Inc. Sunnyvale, CA) was added to each assay plate using an FRD. Luminescence was quantified on a ViewLux plate reader (PerkinElmer, Waltham, MA) after 30 min incubation at room temperature.
With `C[C@]12CC[C@H]3[C@@H](CCC4=CC(=O)CC[C@@]43C)[C@@H]1CC[C@@H]2C(=O)O`, the Potency result is “inactive”.

Regarding `[As]#[In]`, the Potency result is “inactive”.

With `O=C(O)c1cccc(Cl)c1`, the Potency result was “inactive”.

Take `CNC(=O)Oc1ccc(N(C)C)c(C)c1`: the Potency entry is “inactive”.

As for `O=c1oc2ccccc2c(O)c1C1CCCc2ccccc21` (stereo not given), the Potency result is “inactive”.

Regarding `CCCSP(=O)(OCC)Oc1ccc(Br)cc1Cl` (stereo not given), the Potency result is “inactive”.

As to `O=C(Cc1ccccc1)OCc1ccccc1`, the Potency result was “inactive”.

Take `CC(=O)CC(c1ccc(Cl)cc1)c1c(O)c2ccccc2oc1=O` (stereo not given): the Potency entry is “inactive”.

`CCC#N`: the Potency entry is “inactive”.

For the compound `O=[N+]([O-])c1ccc2c3c(cccc13)CC2`, the Potency entry was “inactive”.

In the case of `Fc1ccc(C2(Cn3cncn3)OC2c2ccccc2Cl)cc1` (stereo not given), the Potency result was “inactive”.

With `CCOP(=S)(OCC)Oc1nc(Cl)n(C(C)C)n1`, the Potency result was “inactive”.

Turning to `C=C(C)CN(CC)c1c([N+](=O)[O-])cc(C(F)(F)F)cc1[N+](=O)[O-]`, the Potency entry is “inactive”.

As to `O=C(Oc1ccc(Br)cc1)N1CCN2CCC1CC2`, the Potency entry was “inactive”.

For the compound `CC1(C)CON(Cc2ccccc2Cl)C1=O`, the Potency result is “inactive”.

`C#C[C@]1(O)C=C[C@H]2[C@@H]3CCC4=CC(=O)CC[C@@H]4[C@H]3CC[C@@]21CC`: the Potency was 11.9 µM (active).

For `ClC(Cl)Br`, the Potency result is “inactive”.

In the case of `CC1=NNC(=O)N(/N=C/c2cccnc2)C1`, the Potency entry was “inactive”.

Turning to `CN1CCN(C(=O)O[C@H]2c3nccnc3C(=O)N2c2ccc(Cl)cn2)CC1`, the Potency entry is “inactive”.

Consider `C#CCN1C(=O)COc2cc(F)c(N3C(=O)C4=C(CCCC4)C3=O)cc21`, for which the Potency result is “inactive”.

In the case of `ClCCCN1CCN(c2cccc(Cl)c2)CC1`, the Potency entry is “inactive”.

Regarding `CCCSC(=O)Cl`, the Potency result is “inactive”.

Turning to `CCC/C(=N\OCC)C1=C(O)CC(CC(C)SCC)CC1=O` (stereo not given), the Potency entry was “inactive”.

For the compound `C=CC1CC=CCC1` (stereo not given), the Potency entry was “inactive”.

On to `ClCCOCOCCCl`, for which the Potency entry was “inactive”.

Take `O=C1OC(c2ccc(O)c(S(=O)(=O)O)c2)(c2ccc(O)c(S(=O)(=O)O)c2)c2c(Br)c(Br)c(Br)c(Br)c21`: the Potency entry is “inactive”.

As to `CCOP(=S)(OCC)SCSc1ccc(Cl)cc1`, the Potency entry is “inactive”.

Turning to `CS(=O)(=O)c1cc(C(F)(F)F)ccc1C(=O)c1cnoc1C1CC1`, the Potency entry is “inactive”.

For the compound `CCOC(=O)C1(c2ccccc2)CCN(CCc2ccc(N)cc2)CC1`, the Potency entry is “inactive”.

As for `CNC(=O)Oc1ccccc1C1OCCO1`, the Potency entry is “inactive”.

In the case of `ClC(Cl)C(Cl)Cl`, the Potency result is “inactive”.

For `CC(C(O)c1ccccc1)N(C)C/C=C/c1ccccc1` (stereo not given), the Potency entry was “inactive”.

On to `CCN(CC)c1nc(C)cc(OP(=S)(OC)OC)n1`, for which the Potency result is “inactive”.

With `c1cc[c]([Hg][c]2ccccc2)cc1`, the Potency result was “inactive”.

Turning to `COC(=O)c1c(C(F)F)nc(C(F)(F)F)c(C2=NCCS2)c1CC(C)C`, the Potency entry is “inactive”.

In the case of `O=C(N[C@H]1CN2CCC1CC2)c1cc2ccoc2cn1`, the Potency result was “inactive”.

In the case of `O=C1c2ccccc2C(=O)c2ccccc21`, the activity, negative = inhibition was 14.2% [at 19 µM].

As for `Clc1cccc(N2CCNCC2)c1`, the Potency entry was “inactive”.

With `C[C@]12CC[C@H]3[C@@H](CC=C4C[C@@H](O)CC[C@@]43C)[C@@H]1CC[C@@H]2O`, the Potency result is “inactive”.

Take `O=C1OC(CCN2CCCCC2)OC1(c1ccccc1)c1ccccc1` (stereo not given): the Potency is 26.6 µM (active).

Source of the values: PubChem BioAssay (Tox21).
